Laboratory results: the supplement of paper PMC10849652
About 8,800 targets were measured; listed, in parts, are those with a hit and a random draw of the rest. About 0.5% of all pairs of compound and target were hits.

Legend:
Assay in all cases: log2 fold change, soluble protein after heating vs DMSO (PISA); higher = thermal stabilisation; K562 lysate, 10 uM; active = over 0.2 and 3.5 SD of the protein, either way, in both replicates (recomputed)
vemurafenib = compound: CCCS(=O)(=O)Nc1ccc(F)c(C(=O)c2c[nH]c3ncc(-c4ccc(Cl)cc4)cc23)c1F [vemurafenib]
Outline: (§1)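 Pellets of K562 cells were dounce-homogenised in PBS pH 7.4 with 1 mM MgCl2, and the crude extract was held at 1 mg/mL protein for a 30 min treatment with 10 μM compound. Aliquots were heated for 3 min over 48°C-58°C and pooled before NP-40 was added to 0.5% at 4°C. The supernatant from 21,000xg for 90 min was quantified by TMTpro 16plex LC-MS/MS with channel sums equalised. Values are reported from duplicates as log-two fold change in thermal stability relative to solvent controls.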

[1] = compound: CCCS(=O)(=O)Nc1ccc(F)c(C(=O)c2c[nH]c3ncc(Cl)cc23)c1F
Outline: as §1

barasertib = compound: CCN(CCCOc1ccc2c(Nc3cc(CC(=O)Nc4cccc(F)c4)[nH]n3)ncnc2c1)CCOP(=O)(O)O [barasertib]
Outline: as §1

[2] = compound: CC[C@@H]1C(=O)N(C)c2cnc(Nc3ccc(C(=O)NC4CCN(C)CC4)cc3OC)nc2N1C1CCCC1
Outline: as §1

volasertib = compound: CC[C@@H]1C(=O)N(C)c2cnc(Nc3ccc(C(=O)N[C@H]4CC[C@H](N5CCN(CC6CC6)CC5)CC4)cc3OC)nc2N1C(C)C [volasertib]
Outline: as §1

[3] = compound: CCn1c(C(=O)N(C2CC2)C2CC2)cc2c3c(ncn3C)c(Nc3cc(C)n(C)n3)nc21
Outline: as §1

[4] = compound: CCn1cc(-c2ccnc3[nH]c(-c4cccc(CN(C)C)c4)cc23)c(-c2ccc(NC(=O)N(C)C)cc2)n1
Outline: as §1

[5] = compound: CN1CCC(CNc2ccc3ncc(-c4cccc(OC(F)(F)F)c4)n3n2)CC1
Outline: as §1

saracatinib = compound: CN1CCN(CCOc2cc(OC3CCOCC3)c3c(Nc4c(Cl)ccc5c4OCO5)ncnc3c2)CC1 [saracatinib]
Outline: as §1

sotrastaurin = compound: CN1CCN(c2nc(C3=C(c4c[nH]c5ccccc45)C(=O)NC3=O)c3ccccc3n2)CC1 [sotrastaurin]
Outline: as §1

alvocidib = compound: CN1CC[C@H](c2c(O)cc(O)c3c(=O)cc(-c4ccccc4Cl)oc23)[C@H](O)C1 [alvocidib]
Outline: as §1

Tubastatin A = compound: CN1CCc2c(c3ccccc3n2Cc2ccc(C(=O)NO)cc2)C1 [Tubastatin A]
Outline: as §1

[6] = compound: CNC(=O)C1=CC=CC=C1NC2=NC(=NC=C2Cl)NC3=C(C=C(C=C3)N4CCOCC4)OC
Outline: as §1

defactinib = compound: CNC(=O)c1ccc(Nc2ncc(C(F)(F)F)c(NCc3nccnc3N(C)S(C)(=O)=O)n2)cc1 [defactinib]
Outline: as §1

[7] = compound: CNc1nc(-c2ccc3c(N)n[nH]c3c2)cc(N2C[C@@H](C(=O)NC3CCCCC3)CC[C@H]2C)n1
Outline: as §1

encorafenib = compound: COC(=O)N[C@@H](C)CNc1nccc(-c2cn(C(C)C)nc2-c2cc(Cl)cc(NS(C)(=O)=O)c2F)n1 [encorafenib]
Outline: as §1

[8] = compound: COC(=O)[C@H](CCSC)NC(=O)C1=C(C=C(C=C1)NC[C@H](CS)N)C2=CC=CC=C2
Outline: as §1

alisertib = compound: COc1cc(Nc2ncc3c(n2)-c2ccc(Cl)cc2C(c2c(F)cccc2OC)=NC3)ccc1C(=O)O [alisertib]
Outline: as §1

[9] = compound: COc1cc2nc(-c3cc(F)ccc3O)nc(N[C@@H]3CNC[C@H]3C(C)(C)O)c2cc1OC
Outline: as §1

gefitinib = compound: COc1cc2ncnc(Nc3ccc(F)c(Cl)c3)c2cc1OCCCN1CCOCC1 [gefitinib]
Outline: as §1

Measured: log2 fold change

ZNHIT6 (UniProt Q9NWK9)
inactive: vemurafenib -0.001 | [1] 0.035 | barasertib 0.009 | [2] 0.023 | volasertib -0.016 | [3] 0.05 | [4] 0.089 | [5] -0.071 | saracatinib -0.029 | sotrastaurin -0.005 | alvocidib 0.004 | Tubastatin A -0.046 | [6] 0.034 | defactinib -0.04 | [7] 0.086 | encorafenib 0.037 | [8] 0.118 | alisertib -0.021 | [9] -0.022 | gefitinib 0.008

ZFYVE19 isoform 3 (UniProt Q96K21)
inactive: [1] 0.048 | barasertib -0.037 | volasertib -0.231 | [9] -0.006

WAS (UniProt P42768)
UniProt P42768, sequence (P42768 whole entry, looked up): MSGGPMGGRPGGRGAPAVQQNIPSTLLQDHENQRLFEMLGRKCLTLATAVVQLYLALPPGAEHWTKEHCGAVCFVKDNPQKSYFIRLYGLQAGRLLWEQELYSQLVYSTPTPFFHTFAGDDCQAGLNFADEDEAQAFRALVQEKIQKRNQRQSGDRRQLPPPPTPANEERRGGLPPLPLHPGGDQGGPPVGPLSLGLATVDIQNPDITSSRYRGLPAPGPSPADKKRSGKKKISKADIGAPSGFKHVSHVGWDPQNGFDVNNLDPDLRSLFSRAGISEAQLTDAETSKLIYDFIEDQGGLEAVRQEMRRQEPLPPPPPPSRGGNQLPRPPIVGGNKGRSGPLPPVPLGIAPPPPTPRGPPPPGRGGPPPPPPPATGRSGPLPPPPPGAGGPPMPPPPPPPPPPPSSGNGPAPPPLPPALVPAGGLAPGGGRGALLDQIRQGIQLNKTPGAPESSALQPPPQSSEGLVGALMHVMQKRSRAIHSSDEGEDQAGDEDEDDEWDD
inactive: barasertib 0.046 | [2] 0.043 | [4] 0.007 | [5] 0.019 | saracatinib -0.136 | alvocidib -0.028 | [6] 0.032 | [7] 0.365 | encorafenib 0.004 | [8] 0.08 | alisertib -0.041 | gefitinib 0.215

VASN (UniProt Q6EMK4)
UniProt Q6EMK4, sequence (Q6EMK4 whole entry, looked up): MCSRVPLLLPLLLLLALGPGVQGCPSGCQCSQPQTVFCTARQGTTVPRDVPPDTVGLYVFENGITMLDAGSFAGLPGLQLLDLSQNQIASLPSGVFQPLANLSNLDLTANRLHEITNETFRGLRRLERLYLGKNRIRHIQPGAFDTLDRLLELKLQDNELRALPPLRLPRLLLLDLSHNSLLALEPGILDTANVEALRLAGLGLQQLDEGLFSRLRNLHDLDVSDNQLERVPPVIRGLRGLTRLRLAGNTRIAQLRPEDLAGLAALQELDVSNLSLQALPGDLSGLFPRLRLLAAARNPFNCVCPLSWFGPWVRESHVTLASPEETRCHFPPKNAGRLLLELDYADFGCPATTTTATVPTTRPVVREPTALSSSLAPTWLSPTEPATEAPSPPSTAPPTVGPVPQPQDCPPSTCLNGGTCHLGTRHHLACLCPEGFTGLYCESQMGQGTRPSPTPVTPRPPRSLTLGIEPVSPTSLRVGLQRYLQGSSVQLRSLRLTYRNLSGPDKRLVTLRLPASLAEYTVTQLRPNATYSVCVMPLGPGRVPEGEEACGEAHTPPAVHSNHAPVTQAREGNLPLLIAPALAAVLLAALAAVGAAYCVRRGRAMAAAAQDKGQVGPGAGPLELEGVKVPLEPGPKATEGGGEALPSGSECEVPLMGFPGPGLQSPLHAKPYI
inactive: [2] 0.046 | [3] 0.023 | saracatinib 0.065 | Tubastatin A -0.161 | [6] -0.087 | [7] 0.096 | encorafenib 0.2 | [8] 0.02

ZYG11A (UniProt Q6WRX3)
inactive: [1] -0.15 | barasertib 0.286 | volasertib -0.017 | [3] -0.035 | [4] -0.16 | [5] 0.011 | alvocidib -0.18 | Tubastatin A 0.018 | [6] -0.013 | alisertib -0.08 | [9] 0.212 | gefitinib -0.029

VPS72 (UniProt Q15906)
UniProt Q15906, sequence (Q15906 whole entry, looked up): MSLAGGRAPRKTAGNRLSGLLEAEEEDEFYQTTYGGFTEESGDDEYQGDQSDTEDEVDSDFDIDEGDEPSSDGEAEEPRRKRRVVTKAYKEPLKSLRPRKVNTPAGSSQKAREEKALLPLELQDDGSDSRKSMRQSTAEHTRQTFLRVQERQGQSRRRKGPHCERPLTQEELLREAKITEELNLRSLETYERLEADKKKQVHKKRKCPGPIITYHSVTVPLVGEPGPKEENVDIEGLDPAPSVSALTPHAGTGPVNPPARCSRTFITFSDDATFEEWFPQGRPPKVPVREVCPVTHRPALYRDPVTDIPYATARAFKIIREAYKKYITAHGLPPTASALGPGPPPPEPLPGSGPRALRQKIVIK
inactive: vemurafenib 0.054 | [1] -0.139 | [2] -0.009 | volasertib 0.162 | [3] 0.021 | [4] 0.056 | [5] 0.078 | saracatinib 0.04 | sotrastaurin 0.024 | alvocidib 0 | Tubastatin A 0.028 | [6] 0.041 | defactinib -0.078 | [7] -0.02 | encorafenib -0.016 | [8] -0.134 | alisertib -0.058 | [9] -0.017 | gefitinib -0.108

WSB1 (UniProt Q9Y6I7)
UniProt Q9Y6I7, sequence (Q9Y6I7 whole entry, looked up): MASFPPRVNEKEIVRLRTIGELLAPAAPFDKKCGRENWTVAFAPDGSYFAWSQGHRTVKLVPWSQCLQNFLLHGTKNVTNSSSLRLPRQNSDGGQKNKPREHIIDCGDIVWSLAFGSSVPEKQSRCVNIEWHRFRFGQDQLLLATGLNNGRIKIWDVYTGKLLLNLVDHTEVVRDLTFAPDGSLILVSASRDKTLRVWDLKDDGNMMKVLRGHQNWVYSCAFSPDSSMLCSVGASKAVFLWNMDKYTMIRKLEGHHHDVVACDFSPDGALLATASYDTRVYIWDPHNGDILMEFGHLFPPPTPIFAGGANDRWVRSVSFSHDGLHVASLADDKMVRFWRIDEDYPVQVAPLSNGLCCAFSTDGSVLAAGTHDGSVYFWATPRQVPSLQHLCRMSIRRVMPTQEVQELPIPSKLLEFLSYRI
inactive: [3] 0.105 | [4] 0.078 | [5] 0.08 | saracatinib -0.159 | alvocidib 0.184 | Tubastatin A -0.014 | [7] 0.12

UNC13A (UniProt Q9UPW8)
active: [4] -1.79
inactive: [5] 0.531 | alvocidib -0.643 | [6] -0.11 | alisertib -0.067 | gefitinib -0.076

ZNF593 (UniProt O00488)
UniProt O00488, sequence (O00488 whole entry, looked up): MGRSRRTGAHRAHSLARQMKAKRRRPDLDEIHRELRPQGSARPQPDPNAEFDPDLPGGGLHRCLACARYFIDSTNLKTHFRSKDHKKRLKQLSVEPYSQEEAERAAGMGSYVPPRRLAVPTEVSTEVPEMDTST
inactive: vemurafenib 0.001 | [1] 0.037 | barasertib -0.026 | [2] -0.174 | volasertib -0.034 | [3] 0.078 | [4] -0.012 | [5] 0.016 | saracatinib -0.012 | sotrastaurin -0.105 | alvocidib -0.005 | Tubastatin A -0.07 | [6] -0.135 | defactinib 0.044 | [7] -0.011 | encorafenib -0.006 | [8] -0.088 | [9] 0.231

UNKL (UniProt E9PDK2)
inactive: vemurafenib -0.118 | barasertib 0.047 | [2] -0.075 | saracatinib 0.002 | sotrastaurin -0.05 | defactinib -0.008 | [7] -0.042 | encorafenib 0.044 | [8] 0.106

ZNF652 (UniProt Q9Y2D9)
inactive: sotrastaurin -0.034

WIPI2 isoform 6 (UniProt Q9Y4P8)
inactive: barasertib 0.04 | [4] -0.24 | [5] -0.016 | alvocidib -0.015

URGCP (UniProt Q8TCY9)
inactive: vemurafenib 0.191 | barasertib -0.023 | [3] -0.069 | saracatinib 0 | Tubastatin A 0.168 | defactinib -0.19 | [7] -0.005 | alisertib 0.003 | gefitinib 0.006

ZNF644 (UniProt Q9H582)
inactive: vemurafenib 0.027 | barasertib 0.045 | [2] 0.047 | [3] -0.136 | [4] -0.05 | [5] -0.023 | saracatinib -0.086 | sotrastaurin 0.013 | alvocidib 0.003 | Tubastatin A -0.038 | [6] -0.058 | defactinib 0.025 | [7] -0.02 | encorafenib 0.028 | [8] -0.011 | alisertib -0.018 | gefitinib -0.024

VHL (UniProt P40337)
UniProt P40337, sequence (P40337 whole entry, looked up): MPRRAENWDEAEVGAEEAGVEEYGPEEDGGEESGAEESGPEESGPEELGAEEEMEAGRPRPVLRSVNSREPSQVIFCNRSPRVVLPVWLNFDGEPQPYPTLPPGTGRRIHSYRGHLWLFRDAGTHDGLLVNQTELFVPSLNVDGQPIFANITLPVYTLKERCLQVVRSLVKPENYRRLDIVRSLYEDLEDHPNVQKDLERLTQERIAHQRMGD
inactive: vemurafenib 0.027 | barasertib -0.005 | [2] -0.065 | [3] -0.054 | [4] 0.11 | [5] -0.086 | saracatinib 0.019 | sotrastaurin -0.038 | alvocidib -0.06 | Tubastatin A -0.117 | [6] -0.009 | defactinib -0.034 | [7] -0.047 | encorafenib 0.143 | [8] -0.047 | alisertib 0.05 | gefitinib -0.029

WIPI1 (UniProt Q5MNZ9)
inactive: [1] 0.044 | barasertib 0.04 | [2] 0.119 | volasertib -0.014 | [3] -0.043 | [4] -0.079 | [5] 0.022 | saracatinib 0.025 | sotrastaurin -0.074 | alvocidib -0.046 | Tubastatin A 0.013 | [6] 0.036 | [7] 0.099 | encorafenib -0.009 | [8] 0.029 | alisertib -0.189 | [9] 0.008 | gefitinib -0.017

ZSCAN26 (UniProt Q16670)
inactive: sotrastaurin -0.239

ZNF346 (UniProt Q9UL40)
inactive: [1] 0.007 | barasertib 0.013 | [2] 0.029 | volasertib -0.047 | [3] -0.018 | [4] 0.017 | [5] -0.051 | saracatinib 0.001 | sotrastaurin 0.011 | alvocidib 0.05 | Tubastatin A 0.036 | [6] -0.009 | [7] -0.029 | encorafenib -0.006 | [8] 0.062 | alisertib -0.03 | [9] 0.019 | gefitinib 0.046

USP22 (UniProt Q9UPT9)
inactive: vemurafenib -0.019 | barasertib 0.008 | [2] 0.026 | [3] 0.034 | [4] 0.031 | [5] 0 | saracatinib -0.026 | sotrastaurin 0.018 | alvocidib 0.102 | Tubastatin A -0.044 | [6] 0.034 | defactinib 0.017 | [7] -0.027 | encorafenib -0.007 | [8] 0.055 | alisertib 0.02 | gefitinib -0.011

ZSWIM8 isoform 4 (UniProt A7E2V4)
UniProt A7E2V4, sequence (A7E2V4 whole entry, looked up): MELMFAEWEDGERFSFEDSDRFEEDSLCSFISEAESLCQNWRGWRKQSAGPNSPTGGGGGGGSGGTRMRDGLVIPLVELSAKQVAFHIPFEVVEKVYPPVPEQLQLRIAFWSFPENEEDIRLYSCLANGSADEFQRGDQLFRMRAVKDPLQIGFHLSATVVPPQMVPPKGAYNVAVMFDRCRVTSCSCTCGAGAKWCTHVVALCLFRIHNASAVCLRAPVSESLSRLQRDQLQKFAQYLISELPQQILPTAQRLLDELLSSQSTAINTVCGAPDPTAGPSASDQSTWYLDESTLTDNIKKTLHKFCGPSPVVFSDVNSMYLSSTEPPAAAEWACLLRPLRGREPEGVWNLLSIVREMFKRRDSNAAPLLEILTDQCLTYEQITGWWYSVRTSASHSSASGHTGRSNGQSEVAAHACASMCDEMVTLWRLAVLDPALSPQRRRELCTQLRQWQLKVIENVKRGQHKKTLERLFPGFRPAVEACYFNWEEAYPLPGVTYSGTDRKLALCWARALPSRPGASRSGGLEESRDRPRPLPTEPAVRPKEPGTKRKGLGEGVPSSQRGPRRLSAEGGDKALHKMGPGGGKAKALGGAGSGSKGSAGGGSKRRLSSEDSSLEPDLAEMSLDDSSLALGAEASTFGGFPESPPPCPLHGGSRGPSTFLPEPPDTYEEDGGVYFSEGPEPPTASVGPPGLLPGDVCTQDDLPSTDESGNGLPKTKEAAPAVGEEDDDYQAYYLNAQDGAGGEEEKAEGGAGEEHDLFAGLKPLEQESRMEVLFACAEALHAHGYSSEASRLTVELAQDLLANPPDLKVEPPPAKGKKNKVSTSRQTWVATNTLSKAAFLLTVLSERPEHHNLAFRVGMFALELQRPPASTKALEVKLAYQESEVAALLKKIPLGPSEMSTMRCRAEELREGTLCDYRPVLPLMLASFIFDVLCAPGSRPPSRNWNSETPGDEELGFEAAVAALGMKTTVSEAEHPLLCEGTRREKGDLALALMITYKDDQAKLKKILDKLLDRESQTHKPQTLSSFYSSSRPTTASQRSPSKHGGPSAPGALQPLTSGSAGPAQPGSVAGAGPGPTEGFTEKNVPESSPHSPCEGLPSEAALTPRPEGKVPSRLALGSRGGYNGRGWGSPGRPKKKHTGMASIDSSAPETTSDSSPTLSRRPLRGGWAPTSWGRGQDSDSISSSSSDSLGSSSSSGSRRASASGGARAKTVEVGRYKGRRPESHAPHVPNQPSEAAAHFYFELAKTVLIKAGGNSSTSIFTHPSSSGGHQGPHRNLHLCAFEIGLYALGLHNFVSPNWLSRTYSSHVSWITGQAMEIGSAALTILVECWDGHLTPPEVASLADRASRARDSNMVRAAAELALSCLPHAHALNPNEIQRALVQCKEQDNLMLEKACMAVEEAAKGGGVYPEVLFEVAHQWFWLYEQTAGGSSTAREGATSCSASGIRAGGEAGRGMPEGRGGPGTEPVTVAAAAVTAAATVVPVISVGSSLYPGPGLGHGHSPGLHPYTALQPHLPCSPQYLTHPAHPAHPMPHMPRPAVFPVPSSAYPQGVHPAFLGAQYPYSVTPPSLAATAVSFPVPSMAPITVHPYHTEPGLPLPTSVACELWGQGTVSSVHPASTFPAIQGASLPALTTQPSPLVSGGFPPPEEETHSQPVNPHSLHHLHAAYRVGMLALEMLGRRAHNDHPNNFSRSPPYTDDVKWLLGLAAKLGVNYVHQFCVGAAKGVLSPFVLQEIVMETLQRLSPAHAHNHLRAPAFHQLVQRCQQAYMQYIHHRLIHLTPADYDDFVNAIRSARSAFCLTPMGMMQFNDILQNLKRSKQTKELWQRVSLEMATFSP
inactive: vemurafenib -0.173 | barasertib 0.22 | [2] 0.039 | [3] 0.038 | [4] -0.094 | [5] -0.071 | saracatinib 0.018 | sotrastaurin 0.039 | alvocidib 0.078 | Tubastatin A 0.149 | [6] -0.171 | defactinib 0.088 | [7] -0.226 | encorafenib 0.035 | [8] -0.071 | alisertib -0.034 | gefitinib -0.073

UTRN isoform 2 (UniProt P46939)
inactive: barasertib -0.019 | [2] -0.318 | [4] 0.148 | [5] -0.003 | alvocidib -0.084 | [6] -0.166 | encorafenib -0.012 | [8] -0.037

ZNF146 (UniProt Q15072)
inactive: saracatinib 0.247 | [7] 0.12

ZNF845 (UniProt Q96IR2)
inactive: vemurafenib 0.085 | [1] -0.024 | barasertib 0.088 | volasertib -0.044 | [3] 0.135 | [4] -0.012 | [5] 0.078 | saracatinib -0.019 | sotrastaurin -0.012 | alvocidib 0.011 | Tubastatin A -0.149 | [6] 0.314 | defactinib -0.001 | [7] 0.093 | alisertib -0.018 | [9] 0.035 | gefitinib 0.035

WAC isoform 5 (UniProt Q9BTA9)
inactive: [3] 0.047 | saracatinib -0.078 | Tubastatin A -0.119 | [6] -0.359 | [7] -0.117

ZNF281 (UniProt Q9Y2X9)
UniProt Q9Y2X9, sequence (Q9Y2X9 whole entry, looked up): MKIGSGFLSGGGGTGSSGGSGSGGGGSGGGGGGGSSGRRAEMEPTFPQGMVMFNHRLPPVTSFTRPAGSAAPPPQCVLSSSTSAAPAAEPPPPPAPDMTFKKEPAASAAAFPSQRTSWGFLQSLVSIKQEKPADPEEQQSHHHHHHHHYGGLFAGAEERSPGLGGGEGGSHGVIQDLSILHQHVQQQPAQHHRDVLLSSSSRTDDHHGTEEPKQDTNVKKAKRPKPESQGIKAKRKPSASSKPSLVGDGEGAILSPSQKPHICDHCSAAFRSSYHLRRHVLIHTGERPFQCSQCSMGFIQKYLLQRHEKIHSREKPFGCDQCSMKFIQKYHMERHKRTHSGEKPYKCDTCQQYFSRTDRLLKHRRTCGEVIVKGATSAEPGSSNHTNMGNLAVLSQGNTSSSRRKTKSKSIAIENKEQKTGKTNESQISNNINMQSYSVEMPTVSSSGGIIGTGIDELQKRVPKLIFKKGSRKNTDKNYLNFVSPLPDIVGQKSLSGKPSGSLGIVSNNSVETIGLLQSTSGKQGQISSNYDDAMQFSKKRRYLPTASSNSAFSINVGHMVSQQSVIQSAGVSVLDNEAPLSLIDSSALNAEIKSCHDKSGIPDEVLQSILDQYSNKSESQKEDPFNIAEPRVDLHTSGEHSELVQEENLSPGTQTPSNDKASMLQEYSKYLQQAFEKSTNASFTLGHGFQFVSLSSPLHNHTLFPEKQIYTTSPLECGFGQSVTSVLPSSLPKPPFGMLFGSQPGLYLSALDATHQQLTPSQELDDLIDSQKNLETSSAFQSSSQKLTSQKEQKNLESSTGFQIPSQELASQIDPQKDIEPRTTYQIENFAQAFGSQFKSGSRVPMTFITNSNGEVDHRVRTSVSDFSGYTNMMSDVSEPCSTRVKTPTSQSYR
inactive: [3] 0.011 | saracatinib -0.069 | sotrastaurin 0.028 | Tubastatin A -0.16 | [6] 0.025 | [7] 0.095

ULK3 isoform 4 (UniProt Q6PHR2)
active: [4] -0.634
inactive: vemurafenib 0.022 | [1] -0.042 | barasertib 0.001 | [2] -0.196 | volasertib -0.139 | [5] -0.285 | saracatinib 0.18 | sotrastaurin -0.077 | alvocidib -0.014 | [6] 0.004 | defactinib 0.039 | [7] 0.016 | encorafenib -0.089 | [8] -0.061 | [9] 0.089

YBEY (UniProt P58557)
inactive: vemurafenib -0.119 | [2] -0.054 | saracatinib -0.058 | [6] -0.056 | defactinib 0.016 | [7] -0.066 | encorafenib -0.037 | [8] 0.071
